Here are results for 37 compounds from PubChem BioAssay (Tox21).

Several values for one entry are separate records, joined by “and”; a condition that tells them apart may be missing. Identical values can stand only once. Inconclusive results are not listed. A call without a number means that no potency is given here. Some compounds were tested as several samples or in several runs, with calls that do not always agree. Activity calls are given as the source filed them. Unless noted, calls come from the whole dose curve.
Potency is the fitted concentration of half-maximal effect.

The first assay addresses Nuclear receptor ROR-gamma (Homo sapiens) (UniProt P51449). Briefly: qHTS assay to identify small molecule antagonists of the retinoid-related orphan receptor gamma (ROR-gamma) signaling pathway (AID 1159521; active = well fitted inhibition curve with a large enough effect in the repeat runs; note: nearly all actives have a fitted effect of over 50% in size). The settings on record: Tet-on RORgamma CHO cells, RORE-luciferase, 16 h; series mostly up to 92.4 µM. Put shortly:
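CHO Tet-on RORγ, RORE-luc reporter. Cpd 2 h pre-incubation, then dox hyclate 1 uM final, 16 h, 37 C/5% CO2. ONE-Glo luminescence; decrease = antagonist.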
(In general: In qHTS, concentration-response curves come from the screen itself.)
`O=C(O)c1cc(=O)[nH]c(=O)[nH]1`: the Potency entry is “inactive”.

For `C1COCCN1`, the Potency result is “inactive”.

For `c1ccc2ncccc2c1`, the Potency result is “inactive”.

Take `CCC/C=C/C=O`: the Potency result is “inactive”.

Regarding `NCCS(=O)(=O)O`, the Potency result was “inactive”.

As to `CC(=O)Oc1ccc(C(c2ccc(OC(C)=O)cc2)c2ccccn2)cc1`, the Potency result is “inactive”.

As to `CN(C)CCCN1c2ccccc2Sc2ccc(Cl)cc21`, the Potency is 34.4 µM (active).

`CN1CCOCC1`: the Potency result was “inactive”.

In the case of `CNC[C@H](O)c1ccc(O)c(O)c1`, the Potency result is “inactive”.

With `O=C(O)CCCCCCCCCCCC(=O)O`, the Potency was 53.6 µM (active) and inactive.

Consider `O=[Se](O)O`, for which the Potency is 1.65 µM (active).

With `CC(=O)[C@H]1CC[C@H]2[C@@H]3CC=C4C[C@@H](O)CC[C@]4(C)[C@H]3CC[C@]12C`, the Potency was 13.7 µM (active).

Turning to `O=Cc1ccccc1C=O`, the Potency was 17.2 µM (active) and inactive.

On to `CC1(C)OC(=O)NC1=O`, for which the Potency entry is “inactive”.

`Nc1ccc2c(c1)C(=O)c1ccccc1C2=O`: the Potency result was “inactive”.

As to `CC(=O)OC(C)C`, the Potency result is “inactive”.

As to `CCO[Si](CCCNC(N)=O)(OCC)OCC`, the Potency entry was “inactive”.

For `NCCOCCO`, the Potency result is “inactive”.

On to `COC(=O)c1ccc(C)cc1`, for which the Potency entry is “inactive”.

As for `CC(C)[N+](C)(CCOC(=O)C1c2ccccc2Oc2ccccc21)C(C)C`, the Potency result was “inactive”.

`CCCCCCOCCOCCO`: the Potency result is “inactive”.

In the case of `COC(=O)C(C)Oc1ccc(Oc2ncc(C(F)(F)F)cc2Cl)cc1` (configuration not stated), the Potency entry was “inactive”.

System in another assay: not listed separately
Briefly: qHTS assay to identify small molecule agonists of the AP-1 signaling pathway - cell viability counter screen (AID 1159525). Note: nearly all actives have a fitted effect of over 55% in size. To be noted: ME-180 AP-1-bla cells viability, ATP luminescence, 5 h; series mostly up to 76.8 µM. Put shortly:
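Each titration point was normalised to DMSO and tetra n-octyl ammonium bromide controls. The read was Cell Titer Glo luminescence after 30 min at RT, following 5 h compound exposure of ME-180 AP-1-bla cells at 37 °C.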
For `O=C(O)c1cc(=O)[nH]c(=O)[nH]1`, the Potency entry is “inactive”.

Consider `C1COCCN1`, for which the Potency result is “inactive”.

`c1ccc2ncccc2c1`: the Potency entry was “inactive”.

With `CCC/C=C/C=O`, the Potency entry was “inactive”.

Take `NCCS(=O)(=O)O`: the Potency entry is “inactive”.

As for `CC(=O)Oc1ccc(C(c2ccc(OC(C)=O)cc2)c2ccccn2)cc1`, the Potency was 109 nM (active) and 952 nM (active).

Consider `CN(C)CCCN1c2ccccc2Sc2ccc(Cl)cc21`, for which the Potency result was “inactive”.

`CN1CCOCC1`: the Potency entry was “inactive”.

On to `CNC[C@H](O)c1ccc(O)c(O)c1`, for which the Potency entry was “inactive”.

Consider `C=C[C@H]1CN2CC[C@H]1C[C@H]2[C@H](O)c1ccnc2ccc(OC)cc12`, for which the Potency result is “inactive”.

For `O=C(O)CCCCCCCCCCCC(=O)O`, the Potency result was “inactive”.

On to `CC1(C)O[C@@H]2C[C@H]3[C@@H]4C[C@H](F)C5=CC(=O)C=C[C@]5(C)[C@@]4(F)[C@@H](O)C[C@]3(C)[C@]2(C(=O)CO)O1`, for which the Potency entry is “inactive”.

As to `O=[Se](O)O`, the Potency result was “inactive”.

Turning to `CC[C@]12CCCN3CCc4c(n(c5ccccc45)[C@@](O)(C(=O)OC)C1)[C@@H]32`, the Potency result is “inactive”.

With `CC(=O)[C@H]1CC[C@H]2[C@@H]3CC=C4C[C@@H](O)CC[C@]4(C)[C@H]3CC[C@]12C`, the Potency entry is “inactive”.

As to `O=Cc1ccccc1C=O`, the Potency result is “inactive”.

In the case of `c1ccc2c(c1)[nH]c1ccccc12`, the Potency entry was “inactive”.

Take `Cc1ccc2c(c1)C(=O)OC2=O`: the Potency entry was “inactive”.

For the compound `CC1(C)OC(=O)NC1=O`, the Potency entry was “inactive”.

Turning to `Nc1ccc2c(c1)C(=O)c1ccccc1C2=O`, the Potency result is “inactive”.

On to `CC(=O)OC(C)C`, for which the Potency entry is “inactive”.

Turning to `ClC/C=C/CCl`, the Potency entry is “inactive”.

Turning to `Oc1c(Cl)ccc(Cl)c1Cl`, the Potency entry was “inactive”.

Consider `CC/C(=C(/CC)c1ccc(O)cc1)c1ccc(O)cc1`, for which the Potency result was “inactive”.

With `C=CCNCC=C`, the Potency result was “inactive”.

Take `CCCN1C=CN(C)C1`: the Potency entry is “inactive”.

Turning to `Oc1ccc(C(c2ccc(O)cc2)C(Cl)(Cl)Cl)cc1`, the Potency entry was “inactive”.

Consider `CCCOCCO`, for which the Potency entry is “inactive”.

`C=CC(C)(O)CCC=C(C)C` (configuration not stated): the Potency result was “inactive”.

As for `[Na+]`, the Potency entry is “inactive”.

Consider `CCO[Si](CCCNC(N)=O)(OCC)OCC`, for which the Potency entry was “inactive”.

Regarding `NCCOCCO`, the Potency result was “inactive”.

As for `COC(=O)c1ccc(C)cc1`, the Potency entry is “inactive”.

On to `CC(C)[N+](C)(CCOC(=O)C1c2ccccc2Oc2ccccc21)C(C)C`, for which the Potency entry is “inactive”.

`CCCCCCOCCOCCO`: the Potency result was “inactive”.

With `Cc1ccc(/C(=C\CN2CCCC2)c2ccccn2)cc1`, the Potency entry was “inactive”.

Take `COC(=O)C(C)Oc1ccc(Oc2ncc(C(F)(F)F)cc2Cl)cc1` (configuration not stated): the Potency entry was “inactive”.

System in a further assay: not listed separately
Briefly: qHTS assay to identify small molecule agonists of the AP-1 signaling pathway (AID 1159526). The settings on record: ME-180 (cervical carcinoma) AP-1-bla reporter, beta-lactamase FRET ratio, 5 h; series mostly up to 76.8 µM.
For `O=C(O)c1cc(=O)[nH]c(=O)[nH]1`, the Potency result is “inactive”.

In the case of `C1COCCN1`, the Potency result was “inactive”.

As to `c1ccc2ncccc2c1`, the Potency entry is “inactive”.

For the compound `CCC/C=C/C=O`, the Potency result is “inactive”.

Regarding `NCCS(=O)(=O)O`, the Potency entry was “inactive”.

Regarding `CN1CCOCC1`, the Potency result was “inactive”.

As to `CNC[C@H](O)c1ccc(O)c(O)c1`, the Potency result was “inactive”.

In the case of `C=C[C@H]1CN2CC[C@H]1C[C@H]2[C@H](O)c1ccnc2ccc(OC)cc12`, the Potency entry was “inactive”.

In the case of `O=C(O)CCCCCCCCCCCC(=O)O`, the Potency entry was “inactive”.

Take `CC1(C)O[C@@H]2C[C@H]3[C@@H]4C[C@H](F)C5=CC(=O)C=C[C@]5(C)[C@@]4(F)[C@@H](O)C[C@]3(C)[C@]2(C(=O)CO)O1`: the Potency result is “inactive”.

For `O=[Se](O)O`, the Potency entry was “inactive and 5.28 µM (active)”.

Regarding `CC(=O)[C@H]1CC[C@H]2[C@@H]3CC=C4C[C@@H](O)CC[C@]4(C)[C@H]3CC[C@]12C`, the Potency result was “inactive”.

Consider `O=Cc1ccccc1C=O`, for which the Potency result was “inactive”.

For `c1ccc2c(c1)[nH]c1ccccc12`, the Potency entry is “inactive”.

In the case of `Cc1ccc2c(c1)C(=O)OC2=O`, the Potency entry was “inactive”.

On to `CC1(C)OC(=O)NC1=O`, for which the Potency entry was “inactive”.

As for `Nc1ccc2c(c1)C(=O)c1ccccc1C2=O`, the Potency result was “inactive”.

Turning to `CC(=O)OC(C)C`, the Potency result is “inactive”.

Take `ClC/C=C/CCl`: the Potency entry was “inactive”.

Take `Oc1c(Cl)ccc(Cl)c1Cl`: the Potency result is “inactive”.

Turning to `CC/C(=C(/CC)c1ccc(O)cc1)c1ccc(O)cc1`, the Potency result is “inactive”.

As to `C=CCNCC=C`, the Potency result was “inactive”.

Turning to `CCCN1C=CN(C)C1`, the Potency result was “inactive”.

`Oc1ccc(C(c2ccc(O)cc2)C(Cl)(Cl)Cl)cc1`: the Potency result was “inactive”.

`CCCOCCO`: the Potency entry is “inactive”.

Take `C=CC(C)(O)CCC=C(C)C` (configuration not stated): the Potency entry is “inactive”.

In the case of `[Na+]`, the Potency result was “inactive”.

For the compound `CCO[Si](CCCNC(N)=O)(OCC)OCC`, the Potency result was “inactive”.

In the case of `NCCOCCO`, the Potency result was “inactive”.

As for `COC(=O)c1ccc(C)cc1`, the Potency result was “inactive”.

`CC(C)[N+](C)(CCOC(=O)C1c2ccccc2Oc2ccccc21)C(C)C`: the Potency entry is “inactive”.

Turning to `CCCCCCOCCOCCO`, the Potency result is “inactive”.

Consider `COC(=O)C(C)Oc1ccc(Oc2ncc(C(F)(F)F)cc2Cl)cc1` (configuration not stated), for which the Potency result is “inactive”.
